# Unmarked numbers belong to inactive results. The source made the active and inactive calls. Unless noted, no stated cut-off is given here; in the data, active means inhibition above about 42%; inactive means the rest.
# What was measured:
# [1] = target: Nuclear receptor coactivator 3 (Homo sapiens) (UniProt Q9Y6Q9); experiment: NCOA3 GAL4-fusion reporter inhibition – cell-based, luminescence, quadruplicate, confirmation (AID 588792;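 active means mean inhibition over 43.08%, the solvent-only control mean plus 3 SD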;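 further: 0% = DMSO treated cells and 100% = gossypol at 36 µM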); conditions: HEK293 GAL4-SRC3 luciferase reporter, at 3.6 µM, stronger effect = higher value
# Chain of Nuclear receptor coactivator 3 (Homo sapiens) (Q9Y6Q9 whole entry, looked up, the tested form may be a part): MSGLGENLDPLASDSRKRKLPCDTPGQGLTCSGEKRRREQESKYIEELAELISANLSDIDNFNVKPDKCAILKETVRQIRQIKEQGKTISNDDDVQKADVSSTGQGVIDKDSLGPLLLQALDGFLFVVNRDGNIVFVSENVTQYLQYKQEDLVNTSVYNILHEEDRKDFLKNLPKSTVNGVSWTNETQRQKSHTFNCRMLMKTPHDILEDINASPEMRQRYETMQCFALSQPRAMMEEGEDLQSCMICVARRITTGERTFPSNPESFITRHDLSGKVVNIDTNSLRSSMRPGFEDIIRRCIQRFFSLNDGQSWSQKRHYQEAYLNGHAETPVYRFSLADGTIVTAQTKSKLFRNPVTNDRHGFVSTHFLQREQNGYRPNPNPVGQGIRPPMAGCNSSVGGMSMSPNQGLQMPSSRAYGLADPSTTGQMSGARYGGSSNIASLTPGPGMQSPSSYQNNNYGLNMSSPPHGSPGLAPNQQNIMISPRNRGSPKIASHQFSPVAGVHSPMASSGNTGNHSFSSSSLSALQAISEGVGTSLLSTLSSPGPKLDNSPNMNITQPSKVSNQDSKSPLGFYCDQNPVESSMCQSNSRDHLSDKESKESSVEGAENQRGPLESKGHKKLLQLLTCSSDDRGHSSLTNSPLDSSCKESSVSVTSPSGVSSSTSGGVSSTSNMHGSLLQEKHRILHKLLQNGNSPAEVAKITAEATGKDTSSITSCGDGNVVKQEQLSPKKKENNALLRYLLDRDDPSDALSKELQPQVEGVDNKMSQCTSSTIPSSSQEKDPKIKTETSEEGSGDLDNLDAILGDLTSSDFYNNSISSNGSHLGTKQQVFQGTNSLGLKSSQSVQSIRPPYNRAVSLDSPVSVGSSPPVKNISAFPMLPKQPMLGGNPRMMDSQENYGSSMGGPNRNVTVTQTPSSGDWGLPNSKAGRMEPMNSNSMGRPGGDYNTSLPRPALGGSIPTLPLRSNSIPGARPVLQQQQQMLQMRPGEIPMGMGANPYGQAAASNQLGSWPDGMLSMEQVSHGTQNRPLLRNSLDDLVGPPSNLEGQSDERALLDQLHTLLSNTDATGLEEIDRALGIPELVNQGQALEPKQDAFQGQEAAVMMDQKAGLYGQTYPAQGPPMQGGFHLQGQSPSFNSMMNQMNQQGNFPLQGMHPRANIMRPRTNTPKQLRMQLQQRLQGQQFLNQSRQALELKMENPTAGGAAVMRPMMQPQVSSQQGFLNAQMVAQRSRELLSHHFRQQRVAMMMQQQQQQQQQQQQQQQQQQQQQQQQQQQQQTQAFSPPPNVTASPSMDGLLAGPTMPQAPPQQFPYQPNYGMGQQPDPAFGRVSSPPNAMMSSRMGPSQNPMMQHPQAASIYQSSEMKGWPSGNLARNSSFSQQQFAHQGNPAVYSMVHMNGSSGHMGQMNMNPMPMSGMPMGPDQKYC
# [2] = tested on: transactivating tegument protein VP16 (Human herpesvirus 1), Gal4-VP16 luciferase reporter; experiment: repression of VP16-driven luciferase reporter – cell-based, luminescence, high throughput, counter-screen for SRC3 inhibitor project (AID 588794; in the data active means inhibition above about 30%); conditions: mammalian cells, at 3.6 µM, stronger effect = higher value
# [3] = target: Nuclear receptor coactivator 1 (Homo sapiens) (UniProt Q15788); experiment: NCOA1 GAL4-fusion reporter inhibition – cell-based, luminescence, quadruplicate, confirmation (AID 588820;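 active means mean inhibition above 46.68%, the untreated control wells mean plus 3 SD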;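 further: 0% = DMSO wells and 100% = gossypol 36 µM treated wells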); conditions: HEK293 GAL4-SRC1 luciferase reporter, at 3.6 µM, stronger effect = higher value
# Chain of Nuclear receptor coactivator 1 (Homo sapiens) (Q15788 whole entry, looked up, the tested form may be a part): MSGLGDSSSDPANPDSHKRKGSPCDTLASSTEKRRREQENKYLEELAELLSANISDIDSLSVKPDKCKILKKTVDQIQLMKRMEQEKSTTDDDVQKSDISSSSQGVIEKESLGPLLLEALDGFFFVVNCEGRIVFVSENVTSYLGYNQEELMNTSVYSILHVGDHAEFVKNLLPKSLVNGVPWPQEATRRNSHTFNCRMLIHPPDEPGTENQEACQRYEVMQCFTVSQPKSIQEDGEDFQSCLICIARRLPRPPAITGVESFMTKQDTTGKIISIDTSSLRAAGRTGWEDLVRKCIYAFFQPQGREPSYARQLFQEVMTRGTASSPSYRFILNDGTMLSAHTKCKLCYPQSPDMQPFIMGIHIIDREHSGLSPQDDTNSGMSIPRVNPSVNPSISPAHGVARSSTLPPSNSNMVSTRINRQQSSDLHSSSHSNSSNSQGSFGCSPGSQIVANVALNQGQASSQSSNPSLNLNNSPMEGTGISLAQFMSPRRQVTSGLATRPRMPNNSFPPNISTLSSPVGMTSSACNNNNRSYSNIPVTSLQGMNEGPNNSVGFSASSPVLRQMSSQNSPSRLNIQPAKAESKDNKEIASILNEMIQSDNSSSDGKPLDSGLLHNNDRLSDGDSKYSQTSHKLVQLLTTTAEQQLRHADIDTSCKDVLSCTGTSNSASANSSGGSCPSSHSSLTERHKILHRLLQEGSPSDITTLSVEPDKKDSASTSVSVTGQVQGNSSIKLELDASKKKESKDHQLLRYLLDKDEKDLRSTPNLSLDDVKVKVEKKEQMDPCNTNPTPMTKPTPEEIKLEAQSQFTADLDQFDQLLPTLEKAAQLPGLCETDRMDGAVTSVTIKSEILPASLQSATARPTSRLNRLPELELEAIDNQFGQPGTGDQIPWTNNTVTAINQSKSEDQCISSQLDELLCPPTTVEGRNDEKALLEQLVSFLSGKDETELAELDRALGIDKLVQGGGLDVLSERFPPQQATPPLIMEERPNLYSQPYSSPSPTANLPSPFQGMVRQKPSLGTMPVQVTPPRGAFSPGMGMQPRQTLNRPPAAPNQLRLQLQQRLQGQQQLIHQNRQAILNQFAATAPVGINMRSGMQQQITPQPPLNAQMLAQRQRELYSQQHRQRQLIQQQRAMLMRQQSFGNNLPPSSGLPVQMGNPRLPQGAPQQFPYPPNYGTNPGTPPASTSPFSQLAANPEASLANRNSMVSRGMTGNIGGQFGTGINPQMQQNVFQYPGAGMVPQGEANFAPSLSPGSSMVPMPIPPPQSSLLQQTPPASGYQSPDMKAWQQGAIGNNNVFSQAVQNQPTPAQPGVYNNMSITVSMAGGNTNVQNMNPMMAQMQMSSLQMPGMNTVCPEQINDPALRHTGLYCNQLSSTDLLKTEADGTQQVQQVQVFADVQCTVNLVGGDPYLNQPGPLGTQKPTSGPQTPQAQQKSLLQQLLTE
# [4] = repression of VP16-driven luciferase reporter – cell-based, luminescence, high throughput, counter-screen for SRC1 inhibitor project (AID 588824; in the data active means inhibition above about 25%); conditions: cell-based VP16 transactivation luciferase luminescence; at 3.6 µM; stronger effect = higher value
# [5] = StAR promoter reporter inhibitors, counter-screen for LRH-1 inverse agonist project, cell-based, luminescence, high throughput (AID 651611; in the data active means inhibition above about 28%); conditions: StAR promoter luciferase reporter counterscreen, at 3.6 µM, stronger effect = higher value
# [6] = target: Nuclear receptor subfamily 5 group A member 2 (Homo sapiens) (UniProt O00482); experiment: NR5A2 activity suppression in reporter cells – cell-based, luminescence, confirmation (AID 651613); conditions: cell-based LRH-1 luciferase reporter, inverse agonism; at 3.6 µM; stronger effect = higher value;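 further: HEK293T cells co-transfected with LRH-1 and StAR promoter luciferase reporter; 0% = vehicle wells and 100% = parental cells lacking receptor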
# Chain of Nuclear receptor subfamily 5 group A member 2 (Homo sapiens) (O00482 whole entry, looked up): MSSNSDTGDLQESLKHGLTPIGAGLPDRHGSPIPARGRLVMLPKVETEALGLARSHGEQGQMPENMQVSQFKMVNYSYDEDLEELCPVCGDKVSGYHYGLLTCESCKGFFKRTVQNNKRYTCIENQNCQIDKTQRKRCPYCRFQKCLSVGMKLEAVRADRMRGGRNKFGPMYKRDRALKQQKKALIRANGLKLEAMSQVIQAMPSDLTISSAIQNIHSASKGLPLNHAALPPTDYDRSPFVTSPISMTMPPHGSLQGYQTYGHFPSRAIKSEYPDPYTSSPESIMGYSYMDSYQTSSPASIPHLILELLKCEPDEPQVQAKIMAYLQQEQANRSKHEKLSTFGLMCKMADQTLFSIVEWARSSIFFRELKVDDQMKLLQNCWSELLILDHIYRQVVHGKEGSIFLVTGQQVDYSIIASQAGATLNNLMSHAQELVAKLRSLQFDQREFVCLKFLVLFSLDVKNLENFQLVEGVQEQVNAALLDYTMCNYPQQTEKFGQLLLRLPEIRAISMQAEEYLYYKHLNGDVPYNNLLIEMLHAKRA
# [7] = target: Steroidogenic factor 1 (Homo sapiens) (UniProt Q13285); experiment: inverse agonism at SF1 nuclear receptor – cell-based, luminescence, high throughput, counter-screen for LRH-1 inverse agonist project (AID 651614; in the data active means inhibition above about 44%;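 further: cells cotransfected with StAR promoter reporter and SF1 expression vector; 0% = vehicle on cells with receptor and 100% = vehicle on cells lacking receptor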); conditions: cell-based SF1 luciferase reporter, at 3.6 µM, stronger effect = higher value
# Chain of Steroidogenic factor 1 (Homo sapiens) (Q13285 whole entry, looked up, the tested form may be a part): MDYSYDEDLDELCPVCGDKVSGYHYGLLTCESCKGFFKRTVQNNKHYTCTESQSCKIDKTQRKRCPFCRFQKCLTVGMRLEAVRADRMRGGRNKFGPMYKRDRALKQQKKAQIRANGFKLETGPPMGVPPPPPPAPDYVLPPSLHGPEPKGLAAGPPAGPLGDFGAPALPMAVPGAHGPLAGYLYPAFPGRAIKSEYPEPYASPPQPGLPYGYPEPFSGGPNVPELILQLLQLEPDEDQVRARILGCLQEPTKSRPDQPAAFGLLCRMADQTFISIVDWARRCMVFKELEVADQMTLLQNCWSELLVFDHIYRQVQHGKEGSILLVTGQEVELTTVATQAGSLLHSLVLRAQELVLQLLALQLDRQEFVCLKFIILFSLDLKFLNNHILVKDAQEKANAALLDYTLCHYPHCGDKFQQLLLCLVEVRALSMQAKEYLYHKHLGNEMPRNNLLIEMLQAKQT
# [8] = compounds suppressing VP16-driven luciferase signal – cell-based, luminescence, high throughput, counter-screen for LRH-1 inverse agonist project (AID 651615; in the data active means inhibition above about 33%); conditions: Gal4-VP16 luciferase reporter cells, at 3.6 µM, stronger effect = higher value
Compound,inhibition [1],inhibition [2],inhibition [3],inhibition [4],inhibition [5],inhibition [6],inhibition [7],inhibition [8]
COc1ccc(-c2c[n+]3c(n2-c2ccc(C)cc2)CCCCC3)cc1,36.5%,60.1% (active),32.6%,60.2% (active),53% (active),105% (active),82% (active),73.7% (active)
CN(Cc1cnc2nc(N)nc(N)c2n1)c1ccc(C(=O)NC(CCC(=O)O)C(=O)O)c2ccccc12 (stereo unspecified),63.8% (active),15%,68% (active),13.2%,77.9% (active),45.5% (active),47.6% (active),12.9%
CCCC(=O)NC(c1ccc(Cl)cc1)c1ccc2cccnc2c1O (stereo unspecified),31%,28%,15.5%,40.2% (active),71.8% (active),83.3% (active),74.9% (active),74.8% (active)
CC[n+]1c(/C=C/N(C)c2ccccc2)oc2ccccc21,34.7%,55.8% (active),16.9%,55.2% (active),31.9% (active),82% (active),69% (active),73.2% (active)
CN(C)CCNc1ccc(CO)c2oc3ccc(O)cc3c(=O)c12,4.57%,31% (active),33%,33.1% (active),47.7% (active),53.7% (active),53.1% (active),48.4% (active)
COc1ccc(C(=O)Nc2cnn(Cc3ccc(Cl)cc3)c2)cc1OC,26.3%,52.7% (active),23.3%,51% (active),45% (active),51.8% (active),64% (active),63.1% (active)
O=C(c1ccccc1)c1c2c(cc3sc4ccccc4[n+]13)-c1cccc3cccc-2c13,49% (active),61.2% (active),29.4%,64.6% (active),47.8% (active),99.3% (active),75.1% (active),81.7% (active)
Cc1cc(C(C)(C)C)cc(C)c1C[n+]1ccc2ccccc2c1,41.4%,59.3% (active),11.7%,53.3% (active),30.7% (active),99.2% (active),69.1% (active),72.7% (active)
CCCCCCCCCCn1ccc(=N)cc1,70.1% (active),81.1% (active),51.3% (active),80.4% (active),69.4% (active),102% (active),90.2% (active),83.7% (active)
Cc1ccc2[nH]cc(/C=C/c3cc[n+](C)cc3)c2c1,40.1%,52.6% (active),14.5%,59.7% (active),42.2% (active),84% (active),75.5% (active),70.5% (active)
COc1cc(C=NO)nc(-c2ccccn2)c1,78.2% (active),43.5% (active),54% (active),36.5% (active),85.6% (active),96% (active),76.9% (active),45.7% (active)
O=c1[nH]cnc2c1nnn2C1OC(CO)C(O)C1O (stereo unspecified),59% (active),15.3%,-5.97%,17%,69.7% (active),78.6% (active),71.1% (active),27.1%
COc1ccc(NC(=O)c2sc(=O)n(Cc3ccc(F)c(Cl)c3)c2C)cc1OC,24.2%,61.6% (active),18.5%,53.8% (active),54.3% (active),66.2% (active),70.5% (active),72.5% (active)
CCCOC(c1ccccc1)(c1ccc(C(F)(F)F)cc1)C(Oc1nc(C)cc(C)n1)C(=O)O (stereo unspecified),51.2% (active),67% (active),51.6% (active),68.1% (active),75.5% (active),96.3% (active),90.2% (active),75.5% (active)
CCC(C)(C)c1ccc(OCCCC[n+]2cccc(C)c2C)c(C(C)(C)CC)c1,56.1% (active),72.2% (active),43.5%,71% (active),58% (active),88.1% (active),85.2% (active),80.9% (active)
CC(=NNC(=S)Nc1cccc(C)c1)c1ccccn1,65.8% (active),67.1% (active),1.68%,66.7% (active),85.1% (active),99.3% (active),92.4% (active),68.8% (active)
COC(=O)C1=C(CN2CCCc3ccccc32)NC(=O)NC1c1ccc(F)cc1 (stereo unspecified),65.7% (active),32.3% (active),60% (active),34.7% (active),71.5% (active),17%,63.3% (active),4.51%

# — PubChem BioAssay
